Laboratory results reported in PubChem BioAssay AID1159580 (chemical genetic matrix, 2015).
Several values for one entry are separate records, joined by “and”; a condition that tells them apart may be missing. Identical values can stand only once. Among all 5,500 compounds or so, about 2,000 (36%) were called active. Inconclusive results (about 18%) are left out. No stated cut-off is given here; in the data, active means normalized growth mostly below about 0.91 (no sharp cut-off); inconclusive means no clear call, values can overlap the other calls; inactive means mostly above about 0.92. The list shows a part of the results.

Test: chemical genetic growth profiling, strain panel (AID 1159580);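 further: tested at 20 µM; growth read once vehicle control cultures reached saturation at 30 °C; 1 = growth at the plate median or of vehicle wells; lower values mean less growth of the strain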
Details: S. cerevisiae deletion strains, growth OD

Measured: normalized growth

CCN(CCO)CCCC(C)Nc1ccnc2cc(Cl)ccc12 (configuration not stated)
inactive: locus YAL013W, strain DEP1, hits give low values 1.01 | locus YAL021C, strain ccr4, hits give low values 1.03 | locus YAL026C, strain drs2, hits give low values 1 | locus YAL030W, strain snc1, hits give low values 0.997 | locus YBL061C, strain skt5, hits give low values 1 | locus YBR009C, strain hhf1, hits give low values 1.01 | locus YBR021W, strain FUR4, hits give low values 1 | locus YBR023C, strain chs3, hits give low values 0.998 | locus YBR171W, strain sec66, hits give low values 1.01 | locus YBR229C, strain ROT2, hits give low values 0.991 | locus YBR231C, strain swc5, hits give low values 1.01 | locus YBR279W, strain paf1, hits give low values 1.01 | locus YCL011C, strain gbp2, hits give low values 1 | locus YCL016C, strain dcc1, hits give low values 1 | locus YCL029C, strain bik1, hits give low values 1.01 | locus YCL061C, strain MRC1, hits give low values 0.993 | locus YCL069W, strain vba3, hits give low values 0.998 | locus YCR088W, strain abp1, hits give low values 0.997 | locus YDL005C, strain med2, hits give low values 0.994 | locus YDL035C, strain GPR1, hits give low values 1.02 | locus YDL040C, strain nat1, hits give low values 0.999 | locus YDL074C, strain BRE1, hits give low values 1.01 | locus YDL101C, strain DUN1, hits give low values 1.02 | locus YDL134C, strain PPH21, hits give low values 1 | locus YDL185W, strain tfp1, hits give low values 1.01 | locus YDL192W, strain arf1, hits give low values 1.01 | locus YDR001C, strain nth1, hits give low values 1 | locus YDR069C, strain doa4, hits give low values 1.01 | locus YDR101C, strain arx1, hits give low values 1.02 | locus YDR137W, strain rgp1, hits give low values 0.978 | locus YDR150W, strain NUM1, hits give low values 1.01 | locus YDR159W, strain sac3, hits give low values 0.999 | locus YDR162C, strain NBP2, hits give low values 1.01 | locus YDR195W, strain ref2 1 | locus YDR297W, strain sur2, hits give low values 1.01 | locus YDR318W, strain mcm21, hits give low values 1.03 | locus YDR334W, strain swr1, hits give low values 1.01 | locus YDR335W, strain msn5, hits give low values 0.999 | locus YDR388W, hits give low values 1.01 | locus YDR392W, strain spt3, hits give low values 1.03 | locus YDR502C, strain sam2, hits give low values 1.02 | locus YEL003W, strain gim4, hits give low values 1 | locus YEL037C, strain rad23, hits give low values 1.01 | locus YEL061C, strain CIN8 (second series), hits give low values 1.01 | locus YEL061C, strain CIN8, hits give low values 1.01 | locus YER015W, strain faa2, hits give low values 1.01 | locus YER016W, strain bim1, hits give low values 1 | locus YER110C, hits give low values 1.01 | locus YER111C, strain swi4, hits give low values 1 | locus YER155C, strain BEM2 (second series), hits give low values 1 | locus YER155C, strain BEM2, hits give low values 1.01 | locus YER167W, strain BCK2, hits give low values 1.01 | locus YFR010W, strain ubp6, hits give low values 1.01 | locus YGL078C, strain dbp3, hits give low values 1.02 | locus YGL086W, strain mad1, hits give low values 1.02 | locus YGL167C, strain pmr1, hits give low values 0.994 | locus YGL173C, strain kem1, hits give low values 0.996 | locus YGL227W, strain vid30, hits give low values 0.997 | locus YGL240W, strain doc1, hits give low values 1.01 | locus YGL248W, strain PDE1, hits give low values 0.993 | locus YGL253W, strain hxk2, hits give low values 0.999 | locus YGR078C, strain PAC10, hits give low values 1.03 | locus YGR135W, strain pre9, hits give low values 1.01 | locus YGR229C, strain SMI1, hits give low values 1.03 | locus YGR252W, strain gcn5, hits give low values 1.21 | locus YHR013C, strain ard1, hits give low values 1 | locus YHR027C, strain rpn1, hits give low values 0.988 | locus YHR030C, strain SLT2, hits give low values 1.01 and 0.985 | locus YHR079C, strain IRE1 (second series), hits give low values 1.01 | locus YHR079C, strain IRE1, hits give low values 0.99 | locus YHR094C, strain hxt1, hits give low values 1.01 | locus YHR129C, strain ARP1, hits give low values 1.01 | locus YHR142W, strain chs7, hits give low values 1 | locus YHR200W, strain rpn10, hits give low values 1.02 | locus YIL066C, strain RNR3, hits give low values 1.03 | locus YIL073C, strain SPO22, hits give low values 1.05 | locus YIL125W, strain kgd1, hits give low values 1 | locus YIR030C, strain dcg1, hits give low values 1.01 | locus YJL092W, strain hpr5, hits give low values 0.998 | locus YJL095W, strain BCK1 (second series), hits give low values 0.995 | locus YJL095W, strain BCK1, hits give low values 1.01 | locus YJL115W, strain asf1, hits give low values 1.01 | locus YJL129C, strain trk1, hits give low values 0.991 | locus YJL134W, strain LCB3, hits give low values 1.01 | locus YJL154C, strain vps35, hits give low values 1.01 | locus YJL164C, strain tpk1, hits give low values 1 | locus YJL166W, strain qcr8, hits give low values 1 | locus YJL168C, strain set2, hits give low values 1.01 | locus YJL187C, strain SWE1 (second series), hits give low values 1.02 | locus YJL187C, strain SWE1, hits give low values 0.999 | locus YJR043C, strain POL32, hits give low values 1.04 | locus YJR066W, strain TOR1, hits give low values 0.961
